± gives the standard deviation of the averaged measurements.
What was measured:
Test in all cases: cell viability (% of vehicle); higher = less cytotoxic
HCI01 [1] = cells of a triple-negative basal-like breast cancer xenograft; conditions: 1 µM; 72 h
UCD52 [2] = cells of a triple-negative basal-like breast cancer xenograft; conditions: 1 µM; 72 h
WHIM2 [3] = cells of a triple-negative basal-like breast cancer xenograft; conditions: 1 µM; 72 h
WHIM30 [4] = cells of a triple-negative basal-like breast cancer xenograft; conditions: 1 µM; 72 h
HCI01 [5] = conditions: 10 µM; 72 h
HCI03 = cells of an ER-positive luminal breast cancer xenograft; conditions: 10 µM; 72 h
HCI09 = cells of a triple-negative luminal androgen receptor type breast cancer xenograft; conditions: 10 µM; 72 h
HCI11 = cells of an ER-positive luminal breast cancer xenograft; conditions: 10 µM; 72 h
HCI16 = cells of a triple-negative basal-like breast cancer xenograft; conditions: 10 µM; 72 h
UCD52 [6] = conditions: 10 µM; 72 h
WHIM2 [7] = conditions: 10 µM; 72 h
WHIM30 [8] = conditions: 10 µM; 72 h
HCI13 = cells of an ER-positive luminal breast cancer xenograft; conditions: 10 µM; 72 h

Row | Compound | cell viability (HCI01 [1]) | cell viability (UCD52 [2]) | cell viability (WHIM2 [3]) | cell viability (WHIM30 [4]) | cell viability (HCI01 [5]) | cell viability (HCI03) | cell viability (HCI09) | cell viability (HCI11) | cell viability (HCI16) | cell viability (UCD52 [6]) | cell viability (WHIM2 [7]) | cell viability (WHIM30 [8]) | cell viability (HCI13)
1 | CCN(CC)CCNC(=O)c1c(C)[nH]c(C=C2C(=O)Nc3ccc(F)cc32)c1C [Sunitinib] | 81.1 | 73 | 66 | 86.7 | 106 ± 39 | 134 | 71.8 ± 35 | 134 | 125 | 61.8 ± 3.4 | 104 ± 68 | 37.9 ± 7.1 | 
2 | O=C(C=Cn1cnc(-c2cc(C(F)(F)F)cc(C(F)(F)F)c2)n1)NNc1cnccn1 | 67.4 | 59.5 | 66.1 | 41.8 | 41.9 ± 24 | 41 | 31.5 ± 14 | 92.7 | 73.2 | 80.1 ± 1.8 | 70.94 ± 0.096 | 46.7 ± 0.48 | 35.4 ± 2.5
3 | Nc1ccc2cc3ccc([NH3+])cc3nc2c1.Nc1ccc2cc3ccc([NH3+])cc3nc2c1.O=S(=O)([O-])[O-] [Proflavine Hemisulfate] | 91.4 | 139 | 51.3 | 58.8 | 82.6 ± 55 | 144 | 23.3 ± 3.6 | 41.6 | 165 | 54.6 ± 16 | 50.3 ± 13 | 85.2 ± 2.2 | 
4 | CC(C)C1=CC(=C2NNC(=O)N2c2ccc3c(ccn3C)c2)C(=O)C=C1O [Ganetespib (STA-9090)] | 83.9 | 46.6 | 55.2 | 138 | 59.1 ± 28 | 53.9 | 25.3 ± 2 | 36.5 | 68.2 | 48.6 ± 9.8 | 95 ± 7.9 | 96.6 ± 1.9 | 
5 | Cc1cc(-n2c(=O)[nH]c(=O)n(C)c2=O)ccc1Oc1ccc(SC(F)(F)F)cc1 [Toltrazuril] | 90.8 | 97.6 | 105 | 90.8 | 75.8 ± 1.2 | 132 | 61.9 ± 18 | 84 | 115 | 79.5 ± 4.9 | 41.3 ± 3.9 | 98.6 ± 14 | 117 ± 11
6 | Cl.Cl.O=C1c2c(O)ccc(O)c2C(=O)c2c(NCCNCCO)ccc(NCCNCCO)c21 [Mitoxantrone HCl] | 105 | 36.2 | 27.3 | 37.2 | 55.3 ± 38 | 111 | 25.9 ± 0.83 | 55.7 | 117 | 27.5 ± 0.38 | 41.3 ± 18 | 65.4 ± 12 | 73.4 ± 11
7 | CO[C@H]1/C=C/O[C@@]2(C)Oc3c(C)c(O)c4c(O)c(c(/C=N/N5CCN(C6CCCC6)CC5)c(O)c4c3C2=O)NC(=O)/C(C)=C\C=C\[C@H](C)[C@H](O)[C@@H](C)[C@@H](O)[C@@H](C)[C@H](OC(C)=O)[C@@H]1C [Rifapentine] | 93.7 | 88.8 | 104 | 95.8 | 47.7 ± 28 | 120 | 26.9 ± 5.9 | 104 | 122 | 77.4 ± 4.6 | 53.9 ± 24 | 117.8 ± 0.39 | 133 ± 18

Reference: the supplement of paper PMC6992640
